We go through four compounds from PubChem BioAssay (EPA / NIEHS).

Molecules are shown by their SMILES. Results filed as inconclusive are left out. Some compounds were tested as several samples or in several runs, with calls that do not always agree. Calls of active or inactive are those of the source. Rule for the calls, unless noted: active = hit-call score of the fitted dose curve at least 0.9, where 1 is the maximum; inactive = score below 0.9.

Experiment [1] can be described thus: ATG_PBREM_CIS: Attagene CIS-FACTORIAL HepG2 Assay for human Phenobarbital-responsive Enhancer Module (PBREM) (AID 2282955). The conditions noted are these: HepG2 PBREM cis-reporter, Attagene multiplexed transcription; actives raise or lower the signal. Summed up:
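HepG2 cells transiently transfected with multiple cis-regulated reporter units measure endogenous transcription factor activity; 24 h compound exposure. Reporter mRNA quantified by RT-PCR, fluorescent labelling, HpaI digestion and capillary electrophoresis; bidirectional fit versus DMSO.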

In experiment [2] the target is Paired box protein Pax-6 (Homo sapiens) (UniProt P26367). In words: ATG_Pax6_CIS: Attagene CIS-FACTORIAL HepG2 Assay for human Paired Box 6 (PAX6) (AID 2282956). The note with it: HepG2 CIS-FACTORIAL PAX6 reporter transcription, RNA readout; actives raise or lower the signal. Summed up:
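HepG2 cells transiently transfected with cis-promoter-driven multiplexed reporter units sensing endogenous transcription factor activity; 24 h chemical exposure. Reporter mRNA quantified by RT-PCR, 6-FAM labelling, HpaI digestion and capillary electrophoresis; bidirectional fit versus DMSO baseline.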

A short description of experiment [3]: ATG_PXRE_CIS: Attagene CIS-FACTORIAL HepG2 Assay for human Pregnane X Receptor Element (PXRE) (AID 2282957). The note with it: HepG2 Attagene CIS-FACTORIAL PXRE reporter, mRNA; actives raise or lower the signal. The method in brief:
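Transfect HepG2 with MRTUs (cis promoter elements); dose chemical, incubate 24 h; isolate RNA, RT with oligo(dT), PCR, 6-FAM label, HpaI cut, CE. Gain/loss fit vs DMSO.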

A short description of experiment [4]: ATG_RORE_CIS: Attagene CIS-FACTORIAL HepG2 Assay for human RAR-related Orphan Receptor Element (RORE) (AID 2282959). The note with it: HepG2 Attagene cis-factorial RORE reporter, mRNA; actives raise or lower the signal. Summed up: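 HepG2 cells carrying transiently transfected cis-regulated reporter units; RORE-driven reporter mRNA quantified 24 h post-dosing by RT-PCR, 6-FAM primer extension, HpaI digestion and capillary electrophoresis. Bidirectional fit versus DMSO.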

Experiment [5] can be described thus: ATG_Sox_CIS: Attagene CIS-FACTORIAL HepG2 Assay for human SRY-box transcription factor (SOX) (AID 2282960). The conditions noted are these: HepG2 Attagene cis-factorial SOX reporter, mRNA; actives raise or lower the signal. Summed up: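 HepG2 cells transiently transfected with multiple cis-regulated reporter units, then dosed for 24 h. Reporter mRNA quantified by RT-PCR, fluorescent labelling, HpaI digestion and capillary electrophoresis; bidirectional fit versus DMSO.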

In experiment [6] the target is Transcription factor Sp1 (Homo sapiens) (UniProt P08047). In words: ATG_Sp1_CIS: Attagene CIS-FACTORIAL HepG2 Assay for human Specificity Protein 1 (Sp1) (AID 2282961). The note with it: HepG2 Sp1 cis-reporter transcription, actives raise or lower the signal. The method in brief:
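HepG2 cells transiently transfected with multiplexed cis-regulated reporter constructs, chemical exposure 24 h. Reporter mRNA quantified by RT-PCR with capillary electrophoresis; bidirectional fit relative to DMSO.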

A short description of experiment [7]: ATG_SREBP_CIS: Attagene CIS-FACTORIAL HepG2 Assay for human Sterol Regulatory Element Binding (SREBP) (AID 2282962). The conditions noted are these: HepG2 Attagene cis-factorial SREBP reporter, mRNA; actives raise or lower the signal. The method in brief:
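HepG2 cells transiently transfected with multiplexed cis-promoter reporter units sensing endogenous transcription factors; reporter mRNA measured 24 h after dosing by RT-PCR, 6-FAM labeling, HpaI digestion and capillary electrophoresis. Bidirectional fit versus DMSO.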

Experiment [8] concerns the target Signal transducer and activator of transcription 3 (Homo sapiens) (UniProt P40763). Kind of experiment: ATG_STAT3_CIS: Attagene CIS-FACTORIAL HepG2 Assay for human Signal Transducer and Activator of Transcription 3 (STAT3) (AID 2282963). The note with it: HepG2, Attagene cis-factorial STAT3 reporter transcription; actives raise or lower the signal. Summed up:
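Endogenous STAT3-responsive cis-element activity was read in transiently transfected HepG2 cells after 24 h treatment. Reporter transcripts were quantified via RT-PCR and capillary electrophoresis, with DMSO as negative control and bidirectional curve fitting.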

Experiment [9] in a line: ATG_TA_CIS: Attagene CIS-FACTORIAL HepG2 Assay for human TA Basal Promoter (AID 2282964). The note with it: HepG2 Attagene CIS-factorial TA basal promoter reporter; actives raise or lower the signal. Summed up: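 Fluorescence from labelled RT-PCR reporter fragments, separated by capillary electrophoresis, gives the signal. Cells: HepG2 transiently carrying multiple reporter units, 24 h chemical dosing. Gain or loss relative to DMSO.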

Experiment [10] in a line: ATG_TCF_b_cat_CIS: Attagene CIS-FACTORIAL HepG2 Assay for human T-Cell-Factor with beta-catenin (TCF/b-cat) (AID 2282965). The note with it: HepG2 TCF/beta-catenin cis-reporter transcription, actives raise or lower the signal. The method in brief:
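Endogenous TCF/LEF activity read as reporter transcript level via RT-PCR and capillary electrophoresis fluorescence in transfected HepG2, 24 h exposure; gain or loss of signal fitted against DMSO controls.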

Experiment [11] is described as follows: ATG_TAL_CIS: Attagene CIS-FACTORIAL HepG2 Assay for human TAL Basal Promoter (AID 2282966).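 Note: background control endpoint measuring basal TAL promoter reporter mRNA not a specific factor.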 The conditions noted are these: HepG2 Attagene cis-factorial TAL promoter reporter; actives raise or lower the signal. Summed up:
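Fluorescence of labelled reporter cDNA fragments, resolved by capillary electrophoresis, gave the readout. Human HepG2 liver cells carried transiently transfected cis-element reporter units and were treated for 24 hours; activity was fitted bidirectionally against DMSO.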

Experiment [12] in a line: ATG_TGFb_CIS: Attagene CIS-FACTORIAL HepG2 Assay for human Transforming Growth Factor (TGF) (AID 2282967). The conditions noted are these: HepG2 Attagene CIS TGFb reporter, mRNA transcription; actives raise or lower the signal. The method in brief: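 Bidirectional fitting relative to DMSO gave the endpoint. Underlying data: reporter mRNA from HepG2 cells carrying transiently transfected cis-regulated reporter constructs, harvested 24 h after dosing and analyzed by RT-PCR and capillary electrophoresis.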

Experiment [13] in a line: ATG_VDRE_CIS: Attagene CIS-FACTORIAL HepG2 Assay for human Vitamin D Receptor Element (VDRE) (AID 2282968). The note with it: HepG2 VDRE cis-reporter transcription, actives raise or lower the signal. Summed up: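 Reporter mRNA induction, quantified by capillary electrophoresis of fluorescently labelled RT-PCR products, was read 24 h after dosing HepG2 cells carrying transiently transfected cis-regulated reporter units; gain or loss relative to DMSO.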

For experiment [14], the target named is Nuclear receptor subfamily 1 group I member 3 (Homo sapiens) (UniProt Q14994). In words: ATG_CAR_TRANS: Attagene TRANS-FACTORIAL HepG2 Assay for human Constitutive Androstane Receptor (CAR) (AID 2282969; active = hit-call score of the fitted dose curve at least 0.9, where 1 is the maximum;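 note: activators raise reporter mRNA above DMSO so AC50 marks induction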). The conditions noted are these: HepG2 Attagene TRANS-FACTORIAL CAR reporter. Summed up: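 Readout is reporter mRNA induction, quantified by fluorescent primer extension and capillary electrophoresis after RT-PCR. Cells were HepG2 transiently carrying chimeric NR-Gal4 constructs with GAL4-UAS reporters, treated for 24 h; activity scored upward from DMSO.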
Nuclear receptor subfamily 1 group I member 3 (Homo sapiens), sequence (Q14994 whole entry, looked up, the tested form may be a part): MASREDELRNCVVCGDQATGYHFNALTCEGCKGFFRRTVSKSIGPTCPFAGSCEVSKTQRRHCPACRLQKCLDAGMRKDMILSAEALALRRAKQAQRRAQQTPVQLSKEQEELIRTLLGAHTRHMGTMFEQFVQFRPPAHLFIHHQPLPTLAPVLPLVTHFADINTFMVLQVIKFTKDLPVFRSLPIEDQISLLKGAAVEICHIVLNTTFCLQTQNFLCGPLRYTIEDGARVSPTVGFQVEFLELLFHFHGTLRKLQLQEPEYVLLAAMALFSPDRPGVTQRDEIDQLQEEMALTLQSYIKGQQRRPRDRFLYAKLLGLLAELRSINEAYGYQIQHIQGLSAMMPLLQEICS

Experiment [15] concerns the target Estrogen receptor (Homo sapiens) (UniProt P03372). Kind of experiment: ATG_ERa_TRANS: Attagene TRANS-FACTORIAL HepG2 Assay for human Estrogen Receptor alpha (ERa) (AID 2282970; active = hit-call score of the fitted dose curve at least 0.9, where 1 is the maximum). The note with it: HepG2 Attagene TRANS ERa GAL4 reporter, mRNA. The method in brief:
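Human liver HepG2, transient transfection of multiple GAL4-UAS reporter units; TRANS format (exogenous NR-Gal4 chimera). 24 h dosing. Readout: reporter mRNA, RT-PCR, 6-FAM primer extension, HpaI digest, capillary electrophoresis. Positive direction vs DMSO.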

The target of experiment [16] is X-box-binding protein 1 (Homo sapiens) (UniProt P17861). In words: ATG_Xbp1_CIS: Attagene CIS-FACTORIAL HepG2 Assay for human X-box Binding Protein 1 (XBP1) (AID 2282972). The conditions noted are these: HepG2 XBP1 cis-element reporter, Attagene multiplex; actives raise or lower the signal. The method in brief: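 HepG2 cells transiently transfected with multiple cis-element reporter units report endogenous TF activity; 24 h exposure, then reporter mRNA measured by RT-PCR, 6-FAM labelling, HpaI digestion and capillary electrophoresis. Bidirectional fitting versus DMSO.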
X-box-binding protein 1 (Homo sapiens), sequence (P17861 whole entry, looked up): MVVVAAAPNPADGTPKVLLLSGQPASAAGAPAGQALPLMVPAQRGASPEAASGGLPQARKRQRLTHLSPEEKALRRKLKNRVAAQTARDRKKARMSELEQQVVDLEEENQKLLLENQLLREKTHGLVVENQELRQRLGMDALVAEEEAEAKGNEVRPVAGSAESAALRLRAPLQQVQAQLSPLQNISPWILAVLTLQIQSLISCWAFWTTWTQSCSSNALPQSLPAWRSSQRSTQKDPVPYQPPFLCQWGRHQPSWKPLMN

A short description of experiment [17]: ATG_M_19_TRANS: Attagene TRANS-FACTORIAL HepG2 Assay for M19 Transcription Factor (Internal Marker) (AID 2282974; active = hit-call score of the fitted dose curve at least 0.9, where 1 is the maximum). The conditions noted are these: HepG2 Attagene TRANS-FACTORIAL M19 internal marker reporter. The method in brief:
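HepG2 transiently transfected with GAL4-UAS multiplex reporter constructs, exposed 24 h; reporter RNA quantified by RT-PCR, 6-FAM labeling, HpaI digestion and capillary electrophoresis; internal background marker fitted upward versus DMSO.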

Experiment [18] in a line: ATG_PPRE_CIS: Attagene CIS-FACTORIAL HepG2 Assay for human Peroxisome Proliferator-activated Response Element (PPRE) (AID 2282958). The note with it: HepG2 PPRE cis-element reporter, Attagene transcription factor profiling; actives raise or lower the signal. The method in brief:
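HepG2 cells are transiently transfected with multiplexed cis-promoter reporter units to report endogenous PPAR activity. After 24 h dosing, reporter mRNA is read by RT-PCR and capillary electrophoresis. Fitting is bidirectional against DMSO.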

Experiment [19] deals with Steroid hormone receptor ERR1 (Homo sapiens) (UniProt P11474). In words: ATG_ERRa_TRANS: Attagene TRANS-FACTORIAL HepG2 Assay for human Estrogen-Related Receptor alpha (ERRa) (AID 2282971; active = hit-call score of the fitted dose curve at least 0.9, where 1 is the maximum). The note with it: HepG2 Attagene TRANS reporter, ERRa transactivation. The method in brief: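 Reporter transcript induction was quantified by RT-PCR and capillary electrophoresis of FAM-labelled, HpaI-cut products after 24 h treatment of HepG2 cells carrying transiently transfected GAL4-UAS reporter units and an exogenous ERRa-Gal4 fusion; activity scored as increase over DMSO.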
Steroid hormone receptor ERR1 (Homo sapiens), sequence (P11474 whole entry, looked up, the tested form may be a part): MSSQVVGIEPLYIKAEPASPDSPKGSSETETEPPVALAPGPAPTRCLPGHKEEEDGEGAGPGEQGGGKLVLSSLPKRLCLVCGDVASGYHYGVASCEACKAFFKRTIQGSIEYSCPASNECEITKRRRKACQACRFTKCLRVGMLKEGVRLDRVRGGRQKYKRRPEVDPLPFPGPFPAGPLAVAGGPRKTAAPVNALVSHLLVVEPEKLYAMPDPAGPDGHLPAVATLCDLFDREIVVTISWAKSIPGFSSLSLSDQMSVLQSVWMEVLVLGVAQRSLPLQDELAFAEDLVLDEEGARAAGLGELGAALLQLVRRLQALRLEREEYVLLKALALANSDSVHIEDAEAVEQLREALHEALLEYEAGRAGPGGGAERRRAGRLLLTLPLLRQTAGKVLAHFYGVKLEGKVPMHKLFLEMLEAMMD

Experiment [20] has as its target Androgen receptor (Homo sapiens) (UniProt P10275). Kind of experiment: ATG_AR_TRANS: Attagene TRANS-FACTORIAL HepG2 Assay for human Androgen Receptor (AR) (AID 2282973; active = hit-call score of the fitted dose curve at least 0.9, where 1 is the maximum). The note with it: HepG2 Attagene TRANS-FACTORIAL AR reporter transcription. Summed up:
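Steps: transfect HepG2 with multiple GAL4-UAS reporter transcription units (TRANS format, exogenous NR-Gal4 protein); dose 24 h; isolate RNA, reverse-transcribe, PCR-amplify, FAM-label, HpaI-digest; resolve by capillary electrophoresis. Positive direction vs DMSO.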

Transcription factor Sp1 (Homo sapiens), sequence (P08047 whole entry, looked up): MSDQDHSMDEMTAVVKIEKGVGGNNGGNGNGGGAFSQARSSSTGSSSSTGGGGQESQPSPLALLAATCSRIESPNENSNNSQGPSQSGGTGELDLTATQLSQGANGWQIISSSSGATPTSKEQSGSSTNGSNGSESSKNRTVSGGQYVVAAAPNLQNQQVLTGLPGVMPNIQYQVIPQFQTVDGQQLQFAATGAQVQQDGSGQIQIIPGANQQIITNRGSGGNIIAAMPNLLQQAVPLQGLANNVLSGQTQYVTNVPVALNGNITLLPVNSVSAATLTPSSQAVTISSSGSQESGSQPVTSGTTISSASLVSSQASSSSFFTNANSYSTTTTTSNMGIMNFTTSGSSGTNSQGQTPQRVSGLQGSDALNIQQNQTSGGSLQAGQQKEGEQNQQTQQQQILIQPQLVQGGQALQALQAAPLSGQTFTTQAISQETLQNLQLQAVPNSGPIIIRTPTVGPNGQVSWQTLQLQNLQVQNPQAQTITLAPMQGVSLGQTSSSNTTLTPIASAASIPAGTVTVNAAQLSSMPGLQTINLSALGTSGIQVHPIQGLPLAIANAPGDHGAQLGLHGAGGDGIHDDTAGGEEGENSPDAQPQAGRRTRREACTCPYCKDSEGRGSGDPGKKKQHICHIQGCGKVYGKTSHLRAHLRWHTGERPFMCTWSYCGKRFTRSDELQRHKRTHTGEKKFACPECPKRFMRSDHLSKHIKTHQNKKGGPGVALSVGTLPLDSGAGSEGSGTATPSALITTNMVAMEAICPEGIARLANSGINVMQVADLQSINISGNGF
Signal transducer and activator of transcription 3 (Homo sapiens), sequence (P40763 whole entry, looked up): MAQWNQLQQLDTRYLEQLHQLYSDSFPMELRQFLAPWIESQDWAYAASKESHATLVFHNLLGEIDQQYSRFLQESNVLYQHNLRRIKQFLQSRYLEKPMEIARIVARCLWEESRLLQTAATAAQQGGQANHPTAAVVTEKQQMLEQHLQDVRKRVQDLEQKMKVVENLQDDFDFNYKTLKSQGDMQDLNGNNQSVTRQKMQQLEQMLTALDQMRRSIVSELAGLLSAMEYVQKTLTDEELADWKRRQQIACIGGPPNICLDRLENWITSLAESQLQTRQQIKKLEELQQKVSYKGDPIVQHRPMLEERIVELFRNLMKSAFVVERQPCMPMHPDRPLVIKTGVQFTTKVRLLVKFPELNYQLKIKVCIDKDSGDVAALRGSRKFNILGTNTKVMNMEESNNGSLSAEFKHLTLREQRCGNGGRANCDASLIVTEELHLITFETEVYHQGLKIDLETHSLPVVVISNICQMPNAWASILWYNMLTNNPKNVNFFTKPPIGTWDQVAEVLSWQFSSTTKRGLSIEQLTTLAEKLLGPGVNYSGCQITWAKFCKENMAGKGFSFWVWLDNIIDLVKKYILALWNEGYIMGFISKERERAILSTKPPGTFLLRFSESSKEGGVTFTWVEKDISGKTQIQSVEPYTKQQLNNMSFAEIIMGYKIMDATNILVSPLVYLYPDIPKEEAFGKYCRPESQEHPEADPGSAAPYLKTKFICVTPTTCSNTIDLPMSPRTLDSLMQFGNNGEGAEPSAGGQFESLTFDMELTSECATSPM
Paired box protein Pax-6 (Homo sapiens), sequence (P26367 whole entry, looked up): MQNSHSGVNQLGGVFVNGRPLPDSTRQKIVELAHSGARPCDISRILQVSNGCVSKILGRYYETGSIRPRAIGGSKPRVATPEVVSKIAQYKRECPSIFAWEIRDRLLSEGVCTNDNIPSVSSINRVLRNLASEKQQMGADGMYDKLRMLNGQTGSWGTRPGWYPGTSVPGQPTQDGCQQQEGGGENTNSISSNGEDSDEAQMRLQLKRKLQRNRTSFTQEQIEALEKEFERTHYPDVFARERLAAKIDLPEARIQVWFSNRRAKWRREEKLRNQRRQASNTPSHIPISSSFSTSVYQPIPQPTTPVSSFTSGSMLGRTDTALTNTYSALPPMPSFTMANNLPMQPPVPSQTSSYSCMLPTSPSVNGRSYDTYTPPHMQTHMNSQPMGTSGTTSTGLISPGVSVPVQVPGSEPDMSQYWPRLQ
Androgen receptor (Homo sapiens), sequence (P10275 whole entry, looked up, the tested form may be a part): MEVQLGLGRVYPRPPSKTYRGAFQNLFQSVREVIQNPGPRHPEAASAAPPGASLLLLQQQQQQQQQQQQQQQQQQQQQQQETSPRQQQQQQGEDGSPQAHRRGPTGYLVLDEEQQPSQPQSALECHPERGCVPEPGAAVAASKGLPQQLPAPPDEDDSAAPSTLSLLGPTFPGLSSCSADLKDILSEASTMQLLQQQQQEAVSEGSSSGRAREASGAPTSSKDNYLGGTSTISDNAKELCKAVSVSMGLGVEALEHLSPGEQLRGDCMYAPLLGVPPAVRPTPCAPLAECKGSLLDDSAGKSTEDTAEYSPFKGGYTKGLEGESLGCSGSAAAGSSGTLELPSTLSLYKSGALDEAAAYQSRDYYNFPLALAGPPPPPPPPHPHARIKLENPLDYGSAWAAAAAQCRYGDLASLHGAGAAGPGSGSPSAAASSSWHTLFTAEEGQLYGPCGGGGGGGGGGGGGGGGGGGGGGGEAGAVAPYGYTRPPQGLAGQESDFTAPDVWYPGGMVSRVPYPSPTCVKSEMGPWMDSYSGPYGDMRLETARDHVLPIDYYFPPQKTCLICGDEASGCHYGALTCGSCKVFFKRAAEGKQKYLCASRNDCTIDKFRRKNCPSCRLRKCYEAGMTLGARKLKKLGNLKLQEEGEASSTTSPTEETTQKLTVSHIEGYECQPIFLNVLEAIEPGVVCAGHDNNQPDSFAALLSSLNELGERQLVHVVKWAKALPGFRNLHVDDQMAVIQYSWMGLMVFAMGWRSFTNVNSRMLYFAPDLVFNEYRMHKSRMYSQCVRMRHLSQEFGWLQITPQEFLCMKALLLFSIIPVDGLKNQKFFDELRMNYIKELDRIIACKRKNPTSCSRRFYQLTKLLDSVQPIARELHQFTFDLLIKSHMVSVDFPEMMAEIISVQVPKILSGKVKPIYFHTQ
Estrogen receptor (Homo sapiens), sequence (P03372 whole entry, looked up, the tested form may be a part): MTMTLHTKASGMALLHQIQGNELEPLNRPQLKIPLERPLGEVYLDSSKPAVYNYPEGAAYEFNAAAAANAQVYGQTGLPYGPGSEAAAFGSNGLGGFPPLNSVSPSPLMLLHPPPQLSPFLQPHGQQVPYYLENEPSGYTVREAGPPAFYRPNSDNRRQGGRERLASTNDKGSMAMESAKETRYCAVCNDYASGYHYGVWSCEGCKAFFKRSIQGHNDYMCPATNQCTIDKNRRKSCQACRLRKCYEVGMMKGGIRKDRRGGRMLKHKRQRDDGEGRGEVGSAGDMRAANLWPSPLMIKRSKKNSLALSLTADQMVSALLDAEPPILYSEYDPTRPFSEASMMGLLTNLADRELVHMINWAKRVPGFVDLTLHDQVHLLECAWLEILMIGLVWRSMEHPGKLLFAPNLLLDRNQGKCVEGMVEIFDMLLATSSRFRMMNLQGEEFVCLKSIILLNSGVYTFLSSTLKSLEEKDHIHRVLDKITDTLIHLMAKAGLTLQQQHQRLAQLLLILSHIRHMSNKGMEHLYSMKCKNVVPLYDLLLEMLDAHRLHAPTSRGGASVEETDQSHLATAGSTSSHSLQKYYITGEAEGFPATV

As to `c1ccc(OP(Oc2ccccc2)Oc2ccccc2)cc1`, the result in experiment [1], in experiment [2], in [4], in experiment [5], in experiment [6] and in experiment [7] was inactive. Moreover, the call in [8], in experiment [9], in [11], in experiment [12], in [13] and in [14] was inactive. Further, the call in experiment [16] and in [17] was inactive. Further, the results for the AC50 in experiment [3], in experiment [10] and in experiment [15] were 39.7 µM (active), 100 µM (active) and 74.9 µM (active), respectively.

In the case of `CCOS(=O)(=O)OCC`, the result in [1], in [2], in experiment [3], in [18], in experiment [4] and in experiment [6] was inactive. The compound was called inactive in [7], in [8], in experiment [9], in experiment [10], in experiment [11] and in [12]. Besides, the result in [13] and in experiment [16] was inactive.

Consider `Nc1ccc2ccccc2c1`, for which the result in [1], in [2], in [3], in experiment [4], in [6] and in [7] was inactive. In addition, the result in experiment [8], in experiment [9], in experiment [10], in experiment [11], in [12] and in experiment [13] was inactive. The result in [14], in [15], in experiment [19], in experiment [16] and in experiment [17] was inactive.

For `O=C(O)C(F)(OC(F)(F)C(F)(F)C(F)(F)F)C(F)(F)F` (configuration not stated), the result in [2], in experiment [3], in experiment [18], in [5], in [6] and in [7] was inactive. In addition, the result in experiment [8], in experiment [9], in experiment [10], in experiment [11], in experiment [12] and in experiment [13] was inactive. Besides, the compound was classed as inactive in experiment [14], in experiment [15], in experiment [19], in experiment [16], in experiment [20] and in experiment [17]. For the same compound, in experiment [18], the AC50 (as a rule, the midpoint of the concentration-response curve, whichever way the signal moves) was 74.8 µM (active).
